Screening data from PubChem BioAssay.
F-actin modifier: modifiers of F-actin cytoskeleton organization, primary screen, imaging, HUVEC, phalloidin staining, high-content imaging. HUVEC TNFa F-actin phalloidin imaging. 0.18% of 91,000 active. inhibition, % at 2 µM;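 active = inhibition above the batch mean plus 3 SD and confirmed as a hit by visual image inspection, cut at about 30% in these data, passing the limit was not always enough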
Measles CPE: compounds protecting cells from measles virus cytopathic effect, primary screen, measles RdRp inhibitor project, single point, MLSMR library, absorbance. AID 841, 2007. protection (pct of control), % at 4 µM. 1.5% of 140,000 active. Measles virus-infected cells, CPE protection; in the data active = protection mostly above about 24%, no sharp cut-off; inactive = mostly below about 26%
Active calls of the source: *; / = not tested or not shown. Sampled rows, rich in hits. Any-hit rate of the full collection: about 1.5%.

SMILES	F-actin modifier	Measles CPE
O=C(NCCCO)c1nnc(Cc2c(F)cccc2Cl)o1	15	3
C=CCn1c(SCC(=O)c2cc(C)n(CCOC)c2C)nc2sc(C)c(C)c2c1=O	7	42*
COC(=O)CSc1nnc(CNS(=O)(=O)c2ccc(Cl)cc2)n1C	13	37*
COC(=O)c1cc2oc3ccccc3c2n1CC(=O)Nc1ccccc1OC	/	10
O=C(c1cc(-c2ccco2)on1)N1CCc2ccccc2C1	8	69*
O=C(NCCCN1CCN(Cc2ccccc2)CC1)c1nnc(Cc2c(F)cccc2Cl)o1	12	39*
CCOC(=O)N1CCN(C(=O)c2cn(CC(C)C)c(=O)c3c2c2ccccc2n3C)CC1	10	4
CC1CCCC(C)N1C(=O)CSc1nnc(NC(=O)Cc2cccs2)s1 (stereo unspecified)	34	46*
CCSc1nnc(C)c(=O)n1COC(=O)c1ccc(S(=O)(=O)N2CCCC2)cc1	/	2
CN(C)CCSc1nnc2sc3ccccc3n12	2	8
Cc1cc(C)c(S(=O)(=O)N(CC(=O)N2CCOCC2)C2CCCCC2)c(C)c1	11	9
CCOC(=O)c1c(C)[nH]c(C(=O)COC(=O)CCC2CCCC2)c1C	4	4
O=C(C1CCN(S(=O)(=O)c2ccccc2)CC1)N1CCOCC1	10	8
Cc1ccc(/C=C/C(=O)N2CCC(Cc3ccccc3)CC2)cc1	/	1
O=C(c1cc(-c2ccccc2O)on1)N1CCc2ccccc2C1	11	8
CCC(C)(C)n1nnnc1C(c1ccc(OC)c(OC)c1)N1CCN(c2ccc(OC)cc2)CC1 (stereo unspecified)	7	59*
Cc1ccc(C(=O)N/C(=C\c2sccc2C)C(=O)NCc2ccncc2)cc1	/	6
Cc1ccc(S(=O)(=O)/N=C(\Nc2cc(C)on2)c2ccc(Cl)cc2)cc1	/	6
CC(=O)c1ccc(N(C(=O)CS(=O)CC(=O)Nc2ccc(F)cc2)C(C(=O)NC2CCCCC2)c2cccs2)cc1 (stereo unspecified)	/	5
Cc1ccc(C2=[N+]([O-])C(C)(C)N(O)C2(C)C)cc1	/	46*
Cc1ccc(C(=O)Nc2nnc(C)s2)o1	6	3
COc1ccc(C(=O)OCC(=O)NCc2ccco2)cc1OC	8	2
CCCN(CCC)CCCNC(=S)Nc1ccc2nc3n(c(=O)c2c1)CCCCC3	/	9
COc1ccccc1OCCn1c(CO)nc2ccccc21	5	15
O=C(Cc1ccc(Cl)cc1)Nc1ccccc1Sc1ccccc1	/	9
SMILES	F-actin modifier	Measles CPE
O=C(NCCO)c1ccccc1O	4	26*
O=C(Cn1nnc2ccccc2c1=O)NCCc1ccc(F)cc1	/	24
CCCCC(CC)CNC(=O)CN(C)S(=O)(=O)c1cccc2nsnc12 (stereo unspecified)	-7	38*
COc1ccc(S(=O)(=O)Nc2ccccc2OC)cc1NC(=O)CC1CC2CCC1C2 (stereo unspecified)	/	5
Cc1ccc(N(CC(=O)NCCc2ccc(F)cc2)S(=O)(=O)c2ccc(Cl)c([N+](=O)[O-])c2)c(C)c1	/	18
Cn1c(N)c(C(=O)COC(=O)c2cc(S(=O)(=O)N3CCCCC3)ccc2Cl)c(=O)n(C)c1=O	/	27*
COc1cc(NC(=O)c2cccc(Cl)c2)c(OC)cc1NC(=O)CN1CCOCC1	38	73*
Cc1ccc(S(=O)(=O)/N=C2/NC(=O)/C(=C/c3ccc(Br)o3)S2)cc1	/	25*
CCc1ccc(N/C(SC)=C(/C#N)C(N)=O)cc1	12	40*
Cc1nnc(SCC(=O)NCCc2ccccc2)[nH]c1=O	7	/
Cc1cc(S(=O)(=O)N2CCN=C2c2ccccc2)c(C)cc1Cl	/	6
CCc1ccccc1Nc1nc(N)nc(COC(=O)c2cccn2C)n1	-1	78*
Cc1ccc(S(=O)(=O)c2c(C(=O)c3ccccc3)cnc3cc4c(cc23)OCCO4)cc1	/	7
Cc1ccccc1Nc1nc(N)nc(COC(=O)c2cccn2C)n1	0	4
c1ccc2ncc(-n3cnnn3)cc2c1	-28	38*
CC(C)(C)c1cc(NS(=O)(=O)c2ccc3c(c2)OCCO3)on1	20	25
CCOC(=O)c1c(NC(=O)C2COc3ccccc3O2)sc(C(C)=O)c1C (stereo unspecified)	5	37
CCOc1ccc(-n2cc(C(=O)NCc3ccco3)c3cc(OC)c(OC)cc3c2=O)cc1	63*	7
CCCc1nnc(SCC(=O)N2C(C)CCCC2C)n1CC1CCCO1 (stereo unspecified)	-9	12
c1ccc(Nc2ccc3c4c(cccc24)CC3)cc1	12	5
CCn1cc(C(=O)NCc2ccco2)c2cc(OC)c(OC)cc2c1=O	-2	19
NS(=O)(=O)c1ccc(CCNc2ncnc3c2c(-c2ccccc2)cn3-c2ccc(F)cc2)cc1	-10	17
Cc1c(C(=O)N2CCN(c3ccccc3F)CC2)sc2ncn(CC(=O)N3CCOCC3)c(=O)c12	88*	17
COC(=O)C1=NN(c2cccc(C)c2)C2C(=O)N(c3ccccc3OC)C(=O)C12 (stereo unspecified)	/	11
CC1(C(=O)NCc2ccccn2)C=CCN1C(=O)c1ccccc1 (stereo unspecified)	/	7
COC(=O)c1ccc2[nH]c(C)c(CN3CCCC3)c(=O)c2c1	/	48*
